Assay outcomes: PubChem BioAssay, several laboratories
DUSP1 inh: human dual specificity phosphatase 1 inhibition; P28562; recombinant MKP-1, OMFP hydrolysis fluorescence; inhibition, %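 (compounds tested at a single concentration somewhere between 10 and 100 µM)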; 65,000 tested, 0.15% active;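 active = inhibition above about 50%, limit read from the data; inconclusive = inhibition over screen mean plus 3 SD, below that limit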;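 also: 0% = DMSO max control wells and 100% = wells with enzyme stopped by NaOH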
PKA kinase inh: inhibitors of human protein kinase A; 65,000 tested, 0.1% active; PKA Kemptide phosphorylation, Kinase-Glo ATP luminescence; AID 524; inhibition, % at 6 µM; P17612;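 active = inhibition above the screen-wide mean inhibition plus 3 SD, cut at about 21% in these data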
Hsp90 inh: displaces geldanamycin probe from tumor Hsp90; P07900; NCI-N417 lysate Hsp90, Cy3B-geldanamycin FP displacement; inhibition, % at 30 µM; 64,000 tested, 0.35% active; AID 429;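 active = inhibition above 50%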;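 also: 0% = tracer plus lysate wells and 100% = tracer alone without lysate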
ROCK2 inh: ROCK2 (human) kinase inhibition; O75116; purified ROCK2, Kinase-Glo ATP depletion luminescence; inhibition, % at 6 µM; 60,000 tested, 0.35% active;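 active = inhibition above the screen-wide mean inhibition plus 3 SD, cut at about 18% in these data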;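 also: plate controls were DMSO wells for no effect and Y-27632 control wells after no-enzyme background subtraction for full effect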
JNK3 blocker: blocks human JNK3 kinase activity. P53779. purified JNK3 kinase activity, HTS. inhibition, % at 8 µM. 60,000 tested, 0.61% active. AID 746; in the data active = inhibition above about 17%;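 also: 0% = DMSO and 100% = reference inhibitor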
Target sequence (P53779 whole entry, looked up): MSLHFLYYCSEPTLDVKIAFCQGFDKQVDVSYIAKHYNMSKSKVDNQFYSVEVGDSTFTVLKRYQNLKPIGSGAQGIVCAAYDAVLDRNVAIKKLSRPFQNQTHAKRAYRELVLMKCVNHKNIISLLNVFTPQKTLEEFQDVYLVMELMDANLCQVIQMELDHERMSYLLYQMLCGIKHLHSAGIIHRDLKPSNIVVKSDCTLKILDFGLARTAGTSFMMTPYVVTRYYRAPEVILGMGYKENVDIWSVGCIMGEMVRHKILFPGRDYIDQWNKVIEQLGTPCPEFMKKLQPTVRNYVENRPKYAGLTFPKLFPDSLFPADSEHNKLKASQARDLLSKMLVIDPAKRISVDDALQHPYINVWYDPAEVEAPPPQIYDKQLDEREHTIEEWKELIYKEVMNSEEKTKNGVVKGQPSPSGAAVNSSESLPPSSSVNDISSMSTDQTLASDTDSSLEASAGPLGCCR
Cdc25B block: inhibitors of human Cdc25B phosphatase; recombinant Cdc25B, OMFP fluorescence Ex485/Em525; P30305; AID 368; 65,000 tested, 0.1% active; inhibition, %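 (compounds tested at 10 µM final in the well)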; in the data active = inhibition above about 50%
* hit, by the source's call; ? = inconclusive; . = no result shown. Sampled rows, rich in hits. Any-hit rate of the full collection: about 1%.

SMILES | DUSP1 inh | PKA kinase inh | Hsp90 inh | ROCK2 inh | JNK3 blocker | Cdc25B block
Cc1cc2c(ccc3[nH]onc32)n1 | -16.0 | 28.6* | -6.3 | 18.5* | -4.1 | -5.3
COc1cc(NCCCC(C)=NO)c2ncccc2c1 | . | . | -5.6 | . | . | .
CCCCc1ccc(S(=O)(=O)Nc2cc(OC)cc3cccnc23)cc1 | . | . | -4.8 | . | . | .
O=C(O)CCCCCC[C@H]1C(=O)NC(=O)N1CC[C@@H](O)C1CCCCC1 | . | . | 1.6 | . | . | .
O=C1c2ccccc2C(Nc2ccc3nc(-c4cccnc4)[nH]c3c2)N1Cc1ccco1 (centres undefined) | 7.5 | -5.1 | 7.4 | -2.2 | -5.6 | 3.5
CCOc1ccc(S(=O)(=O)Nc2cc(Sc3ncn[nH]3)c3oc(=O)sc3c2)cc1 | 9.1 | 2.0 | 53.9* | 2.7 | -3.0 | 20.5
CC1=CC(=C2C(=O)c3ccccc3C2=O)C=C(C)N1Cc1ccco1 | 11.7 | -3.8 | -2.3 | 0.3 | 33.9* | -5.5
COc1ccc2[nH]c(C)c(CN3CCCC(C)C3)c(=O)c2c1 (centres undefined) | 6.4 | -3.0 | -4.5 | 0.8 | 2.2 | -10.2
CCCCNC(=O)CC1N=C2c3ccccc3N=C(SCC(=O)Nc3cccc(C)c3)N2C1=O (centres undefined) | 37.8 | -1.8 | -3.4 | . | . | 0.8
CCOc1ccc(C2C(C(=O)c3ccco3)=C(O)C(=O)N2CCCn2ccnc2)cc1 (centres undefined) | -6.2 | 11.9 | -5.1 | 4.2 | -0.9 | 4.1
O=C(NCc1cccnc1)C1c2ccccc2C(=O)N1Cc1ccco1 (centres undefined) | 4.5 | 8.0 | 57.4* | 4.6 | 1.3 | -3.4
CCOc1ccc(S(=O)(=O)Nc2cccc(Cl)c2)cc1 | -1.5 | 1.6 | -2.7 | 3.0 | -5.1 | -11.6
Cn1c(=O)c2c(nc(NCc3ccco3)n2CC(O)COc2ccccc2)n(C)c1=O (centres undefined) | -28.4 | 3.3 | -5.3 | 8.3 | 5.2 | 0.5
COc1ccc(-n2nc3c(c2NC(=O)c2ccc(Br)cc2)CS(=O)C3)cc1 (centres undefined) | 2.6 | -6.4 | 54.7* | 2.7 | 5.0 | -2.9
CCCCCn1c(=NC(C)=O)c(C#N)cc2c(=O)n3cccc(C)c3nc21 | -6.2 | 11.9 | -15.3 | 5.8 | -5.1 | 8.4
CCC(=O)NC1(C(F)(F)F)C(=O)Nc2c1c(=O)n(C)c(=O)n2C (centres undefined) | 3.6 | -2.2 | -1.7 | 0.9 | -3.1 | 60.2*
CCn1c(SCC(=O)Nc2nc3ccc(OC)cc3s2)nc2c1c(=O)n(C)c(=O)n2C | 50.0* | -4.3 | -2.2 | 5.0 | 1.6 | 2.2
O=C1c2ccccc2C(=O)N1Cc1ccco1 | -5.6 | 10.9 | -7.1 | 6.5 | 3.0 | -17.3
CNC(=O)[C@H]1O[C@@H](n2cnc3c(N)ncnc32)C(O)[C@H]1O (some centres undefined) | . | . | 22.4 | . | . | .
c1nc(N2CCCC2)c2[nH]cnc2n1 | . | 21.6* | . | . | . | .
O=C1NCCCC2c3c(cc(Br)c(O)c3Br)OC12N1CCOCC1 (centres undefined) | -15.7 | 5.2 | 4.5 | 2.4 | -3.9 | 0.2
CC(=O)Nc1nc(C)c(-c2csc(Nc3ccc(O)cc3)n2)s1 | -2.7 | 7.8 | 39.5 | 8.7 | 18.5* | 5.9
C[C@@](Cc1ccc(O)c(O)c1)(NN)C(=O)O | 6.4 | . | 30.9 | . | . | 7.6
COc1cccc(NC(=O)N2CCN(Cc3nc4ccccc4c(=O)[nH]3)CC2)c1 | 4.6 | 9.6 | 0.8 | . | . | -11.3
Clc1ccccc1-c1nn2c(-c3ccncc3)nnc2s1 | 9.4 | 17.6 | -1.4 | 19.1* | 6.9 | -9.4
SMILES | DUSP1 inh | PKA kinase inh | Hsp90 inh | ROCK2 inh | JNK3 blocker | Cdc25B block
CCOC(=O)c1cccc(C(=O)OCC)n1 | -7.0 | 10.0 | -0.7 | 6.9 | 5.3 | -5.6
CC(N)(Cc1ccc(O)c(O)c1)C(=O)O (centres undefined) | . | . | 54.4* | . | . | .
CCn1nnc(NC(=O)COc2cc(C)ccc2C(C)C)n1 | 4.0 | 11.0 | 71.6* | 6.0 | 5.0 | -7.7
Cc1ccc2nc(C)cc(OCC(=O)O)c2c1 | 7.0 | -4.0 | -1.1 | -2.0 | -1.6 | -5.5
O=C(c1n[nH]c(=O)c2ccccc12)N1CCN(C2c3ccccc3-c3ccccc32)CC1 | 51.8* | -1.2 | 89.7* | 2.1 | -3.1 | 1.6
O=C(O)CCC(C(=O)O)N1C(=O)c2ccccc2C1=O (centres undefined) | . | . | 1.0 | . | . | .
Cc1cc(NC(=O)CSc2nc(-c3ccccc3)cs2)no1 | -2.0 | 12.4 | -3.6 | 18.3* | 1.6 | -9.6
COC(=O)c1[nH]c2ccc(C)cc2c1NC(=O)CN1CCCCC1C (centres undefined) | -0.2 | 2.7 | -9.0 | 3.2 | -8.3 | 0.2
N#Cc1c(N)nc(SCc2ccncc2)c(C#N)c1-c1cccs1 | 3.9 | 0.6 | -4.0 | 4.1 | 20.5* | -0.4
CCOC(=O)c1cccc2c1-c1ccccc1/C2=N/O | 0.1 | 5.1 | 2.6 | 7.4 | 52.8* | -9.8
C(=N\c1nc2ccccc2n1CCN1CCCCC1)/c1ccc2c(c1)OCO2 | -1.4 | 7.0 | -2.4 | 8.3 | -0.7 | -3.4
Cc1nc2c(C)cccn2c1/C(O)=C1\C(=O)C(=O)N(CCN(C)C)C1c1ccncc1 (centres undefined) | -9.7 | 1.2 | -4.2 | 4.2 | 1.0 | 55.6*
O=C(CCCn1c(=O)[nH]c2cc(Cl)ccc2c1=O)NCC1CCCO1 (centres undefined) | 4.8 | 3.3 | -1.1 | 4.0 | 23.0* | -4.6
O=C(O)c1cc(NCc2ccc3c(c2)OCO3)ccc1N1CCOCC1 | 4.5 | 7.2 | 1.4 | 50.6* | 2.4 | 8.7
CN1C=CC(=C2C(=O)c3ccccc3C2=O)C=C1 | 0.6 | -0.5 | -1.8 | -1.3 | 32.0* | -13.0
CCCn1nnc(NC(=O)COc2ccccc2Cl)n1 | 10.8 | -0.6 | -1.5 | 3.5 | -10.3 | -2.6
CC(C)CCNC(=O)C1CCN(c2nc3ccccc3o2)CC1 | 34.5 | 0.8 | -0.8 | -3.1 | 3.0 | 70.8*
CC1(C)Cc2c(sc3nc(SCC#N)n(C4CCCCC4)c(=O)c23)CO1 | -18.8 | 3.9 | -2.4 | 1.7 | -4.0 | -19.4
CC1=NN(c2ccccc2)C(=O)C1 | -13.4 | 0.9 | -2.6 | 19.4* | 7.3 | 2.2
O=C(NCc1nc2ccccc2[nH]1)c1ccco1 | 9.2 | -8.5 | -1.4 | -3.6 | 5.8 | -1.2
Cc1ccc(S(=O)(=O)N2CCC(C(=O)N[C@@H](C)C(=O)Nc3ccc4c(c3)OCO4)CC2)cc1 | -15.7 | 10.1 | 65.0* | 16.4 | 0.9 | 1.8
O=c1ccc2ccc(O)c(O)c2o1 | . | . | 69.4* | . | . | .
Cc1ccccc1OCC(O)Cn1c(NCCN(C)C)nc2c1c(=O)n(C)c(=O)n2C (centres undefined) | 3.3 | 5.2 | 92.0* | -1.5 | -6.4 | -0.1
NC(C(=O)N[C@@H]1C(=O)N2C(C(=O)O)=C(Cl)CS[C@H]12)c1ccccc1 (some centres undefined) | . | . | 2.6 | . | . | .
COc1cccc(C2/C(=C(\O)c3c(C)nc4c(C)cccn34)C(=O)C(=O)N2CCCN(C)C)c1OC (centres undefined) | -7.7 | -4.3 | -0.1 | 4.7 | 2.8 | -0.8
CCN1CCN(c2ccc(-n3c(C)nc4c(cnn4-c4ccccc4Cl)c3=O)cc2)CC1 | 0.2 | 11.0 | -0.7 | 2.7 | 0.2 | 2.0
